Laboratory results as given in PubChem BioAssay (NCI).
This is part of a sample that, as a whole, favours compounds with a hit. Of some 83,000 tested, about 20% had one in any assay.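 Growth was measured after 48 h exposure to one concentration of compound in 96-well plates. Values under 10 count as active.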 Values without a mark were called inactive. Active and inactive are the calls of the source.

Each compound was assayed on MDA-MB-231 breast (assay: NCI-60 one-dose screen, 48 h (100 = growth as untreated, 0 = no growth, -100 = all killed)). Conditions: 10 µM unless noted.

Point of comparison: `COc1ccccc1/C=C/C=N/NC1=NC2C(S1)N(C)C(=O)N2c1ccccc1` (stereo unspecified), growth 18.8%. Against it:
- COc1ccc(-c2nnc(SCc3ccc(O)c4ncccc34)o2)cc1 — higher, 52.1%
- C#CCOc1ccc(/C=N/Nc2nc(-c3cc4cc(Br)cc(Br)c4oc3=O)cs2)cc1 — higher, 96%
- CS(=O)c1nccc(-c2c(-c3ccc(F)c(OCCc4ccc(F)cc4)c3)nc3sccn23)n1 (stereo unspecified) — higher, 45%
- O=C1[C@@H]2Cc3c([nH]c4ccccc34)[C@H](c3c(Cl)cccc3Cl)N2C(=O)CN1C1CCN(Cc2c(F)cccc2F)CC1 — higher, 69%
- NNC(=O)c1sc2nc(-c3cnccn3)cc(-c3cccs3)c2c1N — higher, 79%
- Cn1cc(-c2nnc(N)nc2-c2cn(C)c3ccc(F)cc23)c2cc(F)ccc21 — higher, 94.6%
- C[C@H]1[C@H](C)CC[C@]2(COC(=O)c3cccnc3)CC[C@]3(C)C(=CC[C@@H]4[C@@]5(C)CCCNC(C)(C)[C@@H]5CC[C@]43C)[C@H]12 — higher, 79.3%

What follows are compounds tested on RXF 393 renal in the same assay as above. Conditions: 10 µM unless noted.

Point of comparison: `CNC(=O)c1cc(Oc2ccc3nc(NC(=O)c4cc(C)cc(C)c4)sc3c2)ccn1`, growth 69.2%. Against it:
- CC1(C)CC[C@]2(C(=O)O)CC[C@]3(C)C(=CCC4[C@@]5(C)C[C@@H](O)[C@@H]6OC(c7ccccc7O)OC[C@@]6(C)C5CC[C@]43C)C2C1 (stereo partly specified) — higher, 76.9%
- O=C(O)c1ccc(-n2cc(CNc3ccc(F)cc3)c(-c3ccc(C(F)(F)F)cc3)n2)cc1 — higher, 88.2%
- CSc1nccc(-c2c(-c3ccc(F)c(OCc4ccc(F)cc4)c3)nc3sccn23)n1 — higher, 84%
- O=C(COc1ccc(C2SCC(=O)N2c2ccccc2)cc1)c1ccccc1 (stereo unspecified) — higher, 91.2%
- O=C(O)CNS(=O)(=O)c1ccc(Oc2ccc(S(=O)(=O)NCC(=O)O)cc2)cc1 — higher, 112%
- Cn1nc(Nc2ccccc2)c(C(=O)NN)c1N — higher, 109%
- COc1cc(/C=N/n2cnc3oc(-c4ccccc4)cc3c2=N)cc(CN2CCN(C)CC2)c1O — lower, 27.7%
- CC(C)SC1=NC(=C(C(=N1)NC2=ClC=CC=C2)C#N)C3=CC=CC=C3 — higher, 69.3%
- NS(=O)(=O)c1ccc(Nc2nc(N/N=C/c3ccc(F)cc3)nc(Nc3ccccc3)n2)cc1 — lower, 57.9%
- C=C(C)[C@@H]1CC[C@]2(COS(C)(=O)=O)CC[C@]3(C)[C@H](CC[C@@H]4[C@@]5(C)CCCNC(C)(C)[C@@H]5CC[C@]43C)[C@@H]12 — higher, 85.3%
- O=C(Cn1cc(CN2C(=O)c3ccc([N+](=O)[O-])cc3C2=O)nn1)Nc1ccccc1Br — higher, 119%
- COc1cc(-c2nc(SCc3ccc(C)cc3)[nH]c(=O)c2C#N)ccc1OCc1ccccc1 — higher, 108%
- CC(C)N=C(N/C(N)=N/c1nc2ccccc2s1)NC(C)C — lower, 51.9%
- O=C(Nc1cc(Cl)cc(Cl)c1)Nc1ccc2oc(=O)ccc2c1 — lower, 47.7%
- CS(=O)(=O)c1nccc(-c2c(-c3ccc(F)c(OCc4ccccc4)c3)nc3sccn23)n1 — higher, 94.7%
- COc1ccc(OC)c([C@H]2c3[nH]c4ccccc4c3C[C@H]3C(=O)N(CCCCCCC(=O)NO)CC(=O)N23)c1 — higher, 107%
- Cc1cnc2nc(NN)[nH]n12 — higher, 119%
- O=C(NCCCCCCNC(=O)c1c2c(nc3ccccc13)-c1cccnc1SC2)c1c2c(nc3ccccc13)-c1cccnc1SC2 — higher, 73.4%
- COc1ccc(-c2ccc3c4c(cccc24)C(=O)N(N2C(=O)c4cccc5cccc(c45)C2=O)C3=O)cc1 — higher, 108%
- COc1ccc(-c2nnc(SCc3ccc(O)c4ncccc34)o2)cc1 — lower, 60.2%
- C#CCOc1ccc(/C=N/Nc2nc(-c3cc4cc(Br)cc(Br)c4oc3=O)cs2)cc1 — higher, 114%
- CS(=O)c1nccc(-c2c(-c3ccc(F)c(OCCc4ccc(F)cc4)c3)nc3sccn23)n1 (stereo unspecified) — lower, 60.9%
- O=C1[C@@H]2Cc3c([nH]c4ccccc34)[C@H](c3c(Cl)cccc3Cl)N2C(=O)CN1C1CCN(Cc2c(F)cccc2F)CC1 — lower, 65.4%
- NNC(=O)c1sc2nc(-c3cnccn3)cc(-c3cccs3)c2c1N — higher, 102%
- Cn1cc(-c2nnc(N)nc2-c2cn(C)c3ccc(F)cc23)c2cc(F)ccc21 — higher, 104%
- C[C@H]1[C@H](C)CC[C@]2(COC(=O)c3cccnc3)CC[C@]3(C)C(=CC[C@@H]4[C@@]5(C)CCCNC(C)(C)[C@@H]5CC[C@]43C)[C@H]12 — higher, 81.9%

For `CN(c1ccc(Br)cc1)S(=O)(=O)c1ccc(-c2cnc(C3CC3)o2)cc1`, the growth was 6.23% (active).
With `CN1CCN(c2nc(-c3csc(-c4ccncc4)n3)cc3ccccc23)CC1` the growth was -26.5% (active).
In the case of `C#C[C@]1(O)CC[C@H]2[C@@H]3CC=C4c5sc(Nc6cccc(C)n6)nc5CC[C@]4(C)[C@H]3CC[C@@]21C`, the growth is reported as -60.4% (active).
With `CC(C)=CCc1c2c(c(O)c3c1O[C@]14C(=C[C@@H]5C[C@H]1C(C)(C)O[C@@]4(C/C=C(/C)C(=O)O)C5=O)C3=O)CC(O)C(C)(C)O2` (stereo partly specified) the growth was -77.4% (active).
For `COc1ccc(C2C(C#N)=C(N)Oc3c2sc2ccc(C)cc32)cc1` (stereo unspecified), the growth was -7.62% (active).
With `C#C[C@]1(O)CC[C@H]2[C@@H]3CC=C4c5sc(-c6ccccn6)nc5CC[C@]4(C)[C@H]3CC[C@@]21C` the growth was -34.4% (active).
With `COc1ccc(-c2nc3cc(Cl)c(Cl)cc3n2CC(=O)N=Nc2c(O)[nH]c3ccc(Br)cc23)cc1` the growth was -58.3% (active).
With `COc1ccc(-c2nc3cc(Cl)c(Cl)cc3n2CC(=O)N=Nc2c(O)[nH]c3ccc(Cl)cc23)cc1` the growth was -48.2% (active).
With `CCOC(=O)c1c(NCC(=O)Nc2ccc(Br)cc2)sc2c1CCCC2` the growth was -50.1% (active).
For `CN1C(=O)/C(=C/C=C/c2ccco2)SC1=S`, the growth was -20.9% (active).
In the case of `COc1ccccc1/C=C/C=N/NC1=NC2C(S1)N(C)C(=O)N2c1ccccc1` (stereo unspecified), the growth is reported as 1.56% (active).
